The values below come from PubChem BioAssay AID602293 (National Center for Advancing Translational Sciences (NCATS), 2012).

Out of some 1,300 compounds screened, about 30 (2%) were called active. Not shown: some 10% with an inconclusive outcome. Calls follow the shape of the dose curve; as a rule, active = well fitted inhibition curve with a large enough effect; inconclusive = small, poorly fitted or top-dose-only effect; inactive = flat fitted curve, though single readings scatter. For the sample, actives were picked, then their nearest neighbours and some compounds at random.
% is scaled to controls: 0 for no effect and ±100 for the full control effect; potency is read from the fitted curve at half-maximal effect.

The assay in a line: qHTS for antagonists of the Thyroid Stimulation Hormone Receptor: Hit Validation in HTRF Activity in a Luteinizing Hormone Receptor Cell Line. The conditions noted are these: LHR-expressing cell line, cAMP HTRF, antagonist mode; series mostly up to 58 µM; activity change, negative = inhibition: at the top concentration. An excerpt:
The thyroid-stimulating hormone receptor (TSHR) is a member of the 7 trans-membrane-spanning receptor (7TMR) family of cell surface receptors. TSHR-mediated hyperthyroidism is important in thyroid pathology. The development of small molecule antagonists of TSHR may lead to therapeutic approaches for TSHR-mediated hyperthyroidism caused by constitutively activating mutations or stimulating auto-antibodies associated with Graves' disease. Graves' disease is the leading cause of hyperthyroidism and is caused by autoantibodies that stimulate TSHR (TsAbs) causing thyroid growth and unregulated overproduction of thyroid hormones and existing treatments have liabilities (agranulocytosis). In addition, TSHRs are known to be expressed in multiple extrathyroidal tissues including bone, brain, kidney, testis, fat and cells of the immune system but the role of the TSHR in these tissues is not clear. Therefore, TSHR antagonists/inverse agonists could be used as probes of extrathyroidal TSHR function. Finally, TSHR inverse agonists, which are a subclass of antagonists that inhibit agonist-independent (or basal or constitutive) TSHR signaling, could be used to inhibit TSH-independent signaling in patients with recurrent or metastatic thyroid cancer who are receiving thyroid hormone to suppress TSH.
In collaboration between scientist from the NCGC and the NIDDK, a miniaturized HTRF high-throughput screen was developed. It's a cell based assay, where an anti cAMP antibody contains a fluorescent cryptate tag (excitation 337 nm; emission 620 nm) and the acceptor is cAMP-d2 (excitation 620 nm; emission 665 nm). When antibody and cAMP-d2 interact and are excited by a 337 nm light, a FRET occurs resulting in emission at 665 nm. The assay is competition between cAMP-d2 and cAMP (from the cell lysate). The homogeneous protocol allows for one step dispense after stimulation that is automation friendly. In order to confirm specificity of the compounds to the TSHR, a confirmatory assay was conducted on a similar family member, the Luteinizing Hormone (LH) receptor, transfected into a HEK 293 cell line, using an orthogonal detection technology to measure cAMP stimulation: antibody-based Homogeneous Time Resolved Fluorescence (HTRF).
NIH Chemical Genomics Center [NCGC]
NIH Molecular Libraries Probe Centers Network [MLPCN]
Assay Provider: Marvin Gershengorn, NIDDK
Homogeneous Time Resolved Fluorescence (HTRF) cAMP Assay. HEK 293 cells stably transfected with a vector containing the LH receptor and maintained under hygromycin selection were obtained from the laboratory of Dr. Marvin Gershengorn. Compounds were assayed using a HTRF cAMP detection kit (Cisbio) on the LH receptor transfected cell line. Briefly, 750 cells were plated in 2.5 ul/well of complete media (DMEM containing 10 % FCS, and 100 uM RO 20-1724) in 1536 well solid bottom white plates and 23 nl/well compound in DMSO solution or controls was added. Following 30 minute incubation at room temperature, 2.5 ul/well of labeled d2 cAMP and 2.5 ul/well of anti-cAMP antibody (both diluted 1:20 in lysis buffer) were added to each well using a flying reagent dispenser (Aurora Discovery, San Diego) . Plates were measured using the Envision plate reader (PerkinElmer, Boston, MA) with excitation at 330 nm and emissions of 615 nm and 660 nm.
(In general: Quantitative high-throughput screening tests each substance at several concentrations.)
`O=C(COC(=O)c1ccccc1C(=O)c1ccc(Cl)c([N+](=O)[O-])c1)NC1CCCCCC1`: the “activity change, negative = inhibition” value is -6.9% (inactive).

Consider `COC(=O)c1ccc(CN2C(=O)NC(Cc3c[nH]c4ccccc34)C2=O)cc1` (stereo unspecified), for which the “activity change, negative = inhibition” value was 0.496% (inactive).

In the case of `CC1=C/C(=N\OS(=O)(=O)c2ccccc2)C(C)=CC1=O`, the Potency was 30.1 µM (active).

With `CCOC(=O)CCS(=O)(=O)c1nc(-c2ccccc2)cc(C(F)(F)F)n1`, the “activity change, negative = inhibition” value is 0.21% (inactive).

For the compound `O=[N+]([O-])c1c(Nc2cccc(O)c2)cc(Cl)c2nonc12`, the Potency was 30.1 µM (active).

Regarding `O=S1(=O)C=C(Sc2nc3cc(Cl)ccc3o2)c2ccccc21`, the “activity change, negative = inhibition” value was -7.43% (inactive).

As to `CCN(CC)S(=O)(=O)c1ccc(Oc2ccc(S(=O)(=O)N(CC)CC)cc2)cc1`, the “activity change, negative = inhibition” value was -2.52% (inactive).

Turning to `COc1ccccc1-n1cnc2cc(NS(=O)(=O)c3ccc(Br)cc3)ccc21`, the “activity change, negative = inhibition” value was 0.0454% (inactive).

`C=C(C)CNc1cc(S(=O)(=O)N2CCOCC2)ccc1Oc1ccccc1`: the “activity change, negative = inhibition” value was -2.45% (inactive).

In the case of `COc1ccc(CCNc2ncnc3c2[nH]c2cc(OC)c(OC)cc23)cc1OC`, the “activity change, negative = inhibition” value is -3.52% (inactive).

Regarding `O=C1NC(=S)S/C1=C\c1ccc2ccccc2c1`, the “activity change, negative = inhibition” value was -0.809% (inactive).

Consider `O=S(=O)(Nc1ccc2cn[nH]c2c1)c1cc(Br)ccc1Br`, for which the “activity change, negative = inhibition” value is -0.271% (inactive).

Take `COc1ccccc1N1CCN(c2nc(C)nc3c2oc2ccccc23)CC1`: the “activity change, negative = inhibition” value is 1.31% (inactive).

For the compound `Cc1c(C(=O)NCc2ccc3c(c2)OCO3)sc2nc(-c3ccccc3)cn12`, the “activity change, negative = inhibition” value is 0.0777% (inactive).

Consider `Cc1ccc(NC(=O)c2nc(S(=O)(=O)Cc3ccccc3C)ncc2Cl)cc1C`, for which the “activity change, negative = inhibition” value was -0.454% (inactive).

For the compound `COC(=O)CCN(Cc1cc(OC)ccc1OC)S(=O)(=O)c1ccccc1Br`, the “activity change, negative = inhibition” value is 1.58% (inactive).

For the compound `COc1ccc(NC(=O)/C(Cl)=C(/Cl)S(=O)Cc2ccccc2Cl)cn1` (stereo unspecified), the Potency is 37.9 µM (active).

On to `Cc1cccc(N(C(=O)c2nsc(Cl)c2Cl)C(C(=O)NC2CCCC2)c2ccc(O)cc2)c1C` (stereo unspecified), for which the Potency was 12 µM (active).

For the compound `O=C(NCCC1=CCCCC1)C1CCCN(S(=O)(=O)c2ccccc2)C1` (stereo unspecified), the “activity change, negative = inhibition” value was -0.0889% (inactive).

For the compound `CN(C)c1ccc(NC(=S)c2ccc3ccccc3n2)cc1`, the “activity change, negative = inhibition” value was 1.72% (inactive).

As for `CCCCNc1c(-c2cccc(-c3ccc(OC)cc3)c2)nc2ccc(C)cn12`, the “activity change, negative = inhibition” value is -0.0927% (inactive).

As to `O=S(=O)(Nc1cccc(-c2cn3cccnc3n2)c1)c1ccc(-c2ccccc2)cc1`, the “activity change, negative = inhibition” value was -0.336% (inactive).

With `CCOC(=O)N1CCN(C(=O)c2ccc3c(c2)N=C(CC)c2cc(C)ccc2S3)CC1`, the “activity change, negative = inhibition” value is -1.95% (inactive).

For the compound `Cc1ncsc1CCOC(=O)C1C2CC3CC(C2)CC1C3` (stereo unspecified), the “activity change, negative = inhibition” value is -1.68% (inactive).

For `CC1=NN(C(N)=S)C(=O)C1N=Nc1ccc(Cl)cc1Cl` (stereo unspecified), the “activity change, negative = inhibition” value is -0.667% (inactive).

For the compound `COc1ccc(CNC(=O)C(c2ccco2)N(C(=O)c2snc(C(N)=O)c2N)c2cccc(OC)c2)cc1` (stereo unspecified), the Potency is 13.5 µM (active).

As to `O=C1CCCN1c1ccc(S(=O)(=O)Oc2ccc(Cl)cc2)cc1[N+](=O)[O-]`, the “activity change, negative = inhibition” value was -4.4% (inactive).

For the compound `O=C(N1CCN=C1SCc1cccnc1)C12CC3CC(CC(C3)C1)C2`, the “activity change, negative = inhibition” value was -1.74% (inactive).

In the case of `O=C(Nc1ncc(S(=O)(=O)c2ccc([N+](=O)[O-])cc2)s1)c1cccc2ccccc12`, the “activity change, negative = inhibition” value was 0.232% (inactive).

Consider `O=C(Nc1ncc(S(=O)(=O)c2ccc([N+](=O)[O-])cc2)s1)c1ccc2ccccc2c1`, for which the “activity change, negative = inhibition” value is -3.12% (inactive).

Take `Clc1ccc(CCNc2ncnc3nc[nH]c23)cc1`: the “activity change, negative = inhibition” value was -2.95% (inactive).

On to `CC1=NN(C(N)=S)C(=O)C1N=Nc1c(Br)cc(Br)cc1Br` (stereo unspecified), for which the “activity change, negative = inhibition” value was 1.89% (inactive).

Consider `Cc1ccc(CS(=O)(=O)c2ncc(Cl)c(C(=O)Nc3nnc(C(C)C)s3)n2)cc1`, for which the “activity change, negative = inhibition” value was -6.84% (inactive).

On to `N#C/C(=N\Nc1ccc(Cl)c(Cl)c1)C(=O)C1CC1`, for which the “activity change, negative = inhibition” value was -0.632% (inactive).

For the compound `COc1ccc(Nc2ccc([N+](=O)[O-])c3nonc23)c(OC)c1`, the “activity change, negative = inhibition” value was 1.19% (inactive).

On to `COC(=O)c1ccc(NC(=O)c2nc(S(=O)(=O)Cc3cccc(C)c3)ncc2Cl)cc1`, for which the “activity change, negative = inhibition” value is -1.75% (inactive).

`O=C(Nc1nc2c(s1)CCCC2)c1ccc2ncsc2c1`: the “activity change, negative = inhibition” value is -6.37% (inactive).

Turning to `Clc1ccccc1CN(Cc1ccccc1)c1ncnc2nc[nH]c12`, the “activity change, negative = inhibition” value was 1.01% (inactive).

For the compound `CCCc1nnc(NC(=O)c2nc(S(=O)(=O)Cc3ccc(C)cc3)ncc2Cl)s1`, the “activity change, negative = inhibition” value is -2.21% (inactive).

Turning to `Cc1onc(-c2ccccc2Cl)c1C(=O)NC(=S)Nc1ccc(C(C)C)cc1`, the “activity change, negative = inhibition” value was -0.899% (inactive).

Turning to `CCC(C)(C)C1CCC(NC(=O)N2CCN(c3ccccc3O)CC2)CC1` (stereo unspecified), the “activity change, negative = inhibition” value was -0.692% (inactive).

Turning to `O=C(Nc1ccccc1Cl)/C(Cl)=C(\Cl)S(=O)c1ccccc1` (stereo unspecified), the “activity change, negative = inhibition” value is -22.7% (inactive).

Take `O=C(Nc1cc(S(=O)(=O)N2CCCCC2)ccc1Cl)c1ccccc1NS(=O)(=O)c1ccc(F)cc1`: the “activity change, negative = inhibition” value is -2.9% (inactive).

As to `COc1ccc(OC)c(NC(=O)CSc2ncnc3c2cnn3-c2ccccc2Cl)c1`, the “activity change, negative = inhibition” value is -8.87% (inactive).

Turning to `CCOC(=O)c1ccc(NC(=O)c2nc(S(=O)(=O)Cc3ccccc3)ncc2Cl)cc1`, the “activity change, negative = inhibition” value was -2.38% (inactive).

Consider `COC(=O)c1c(NC(NC(C)=O)C(Cl)(Cl)Cl)sc2c1CCCC2` (stereo unspecified), for which the “activity change, negative = inhibition” value was 1% (inactive).

In the case of `COc1ccc(CCNC2=C(Cl)C(=O)N(CCc3ccc(OC)c(OC)c3)C2=O)cc1OC`, the Potency is 37.9 µM (active).

For the compound `Cc1ccc(C)c(N2CCN(C(=O)C(Cc3ccccc3)n3cccc3)CC2)c1` (stereo unspecified), the “activity change, negative = inhibition” value was -3.11% (inactive).

Regarding `CCCCCCOc1ccc(NC(=O)CC2C(=O)N(CC)C(=S)N2Cc2ccco2)cc1` (stereo unspecified), the “activity change, negative = inhibition” value is 0.236% (inactive).

As for `O=C1C(Cl)=C(Nc2ccc(O)cc2)C(=O)c2ccccc21`, the “activity change, negative = inhibition” value is -6.39% (inactive).

Take `O=C(COC(=O)c1ccccc1NS(=O)(=O)c1cccs1)NCC12CC3CC(CC(C3)C1)C2`: the “activity change, negative = inhibition” value was 1.8% (inactive).
